This is a sample that favours compounds with a hit; in the whole collection about 4.8% have one here.
APP 5'UTR act = APP 5'UTR luciferase reporter activation. SH-SY5Y APP 5'UTR luciferase reporter, luminescence; zero percent = DMSO vehicle wells. activation, % at 2 µM. AID 1276. actives 1% (n = 190,000);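 active = activation above a set limit, based on mean plus 3 SD of controls, cut at about 140% in these data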
Wee1 stabilizer = inhibitors of human Wee1 degradation. reporter increase, % at 5 µM. actives 1.2% (n = 220,000). HeLa Luc-Wee1K328M stability, luciferase luminescence; 100% = proteasome inhibitor MG132 effect;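 active = activation above the mean of all tested compounds plus 3 SD, set per screening run, cut at about 8.8% in these data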;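 also: cells exposed to compound for 20 h before luminescence read; 0% = DMSO alone and 100% = MG132 at 30 µM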
Target sequence (P30291 whole entry K328M): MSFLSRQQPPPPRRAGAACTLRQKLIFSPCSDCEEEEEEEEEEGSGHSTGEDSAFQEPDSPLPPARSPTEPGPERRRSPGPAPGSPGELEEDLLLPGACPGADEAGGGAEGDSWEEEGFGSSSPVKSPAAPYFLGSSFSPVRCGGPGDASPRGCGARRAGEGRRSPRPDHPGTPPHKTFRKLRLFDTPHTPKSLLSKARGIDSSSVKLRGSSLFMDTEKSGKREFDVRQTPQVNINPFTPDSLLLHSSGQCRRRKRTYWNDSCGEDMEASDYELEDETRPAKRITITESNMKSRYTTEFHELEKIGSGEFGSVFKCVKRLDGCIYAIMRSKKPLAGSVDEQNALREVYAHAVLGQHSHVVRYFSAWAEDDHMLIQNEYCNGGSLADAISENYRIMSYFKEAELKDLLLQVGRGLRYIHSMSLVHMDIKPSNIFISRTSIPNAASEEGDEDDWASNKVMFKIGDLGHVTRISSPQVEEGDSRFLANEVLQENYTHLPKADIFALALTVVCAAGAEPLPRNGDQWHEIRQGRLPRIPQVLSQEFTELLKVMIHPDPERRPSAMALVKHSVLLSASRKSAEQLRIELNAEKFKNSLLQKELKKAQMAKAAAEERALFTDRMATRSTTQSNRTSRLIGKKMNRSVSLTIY
Hsp70 act = transcriptional activators of Hsp70; activation, % at 10 µM; HeLa Hsp70 promoter luciferase reporter, luminescence; scaled: vehicle 0, proteasome-inhibitor control 100%; AID 1203; actives 0.04% (n = 200,000);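 active = activation above the mean across all tested compounds plus 3 SD, cutoff set per campaign, cut at about 5.5% in these data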;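 also: 100% = MG132 at 30 µM as the positive control and 0% = DMSO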
STAT1 activator = increases IFN-gamma driven STAT1 reporter signal; actives 2.6% (n = 200,000); activation (% of control), % at 5.5 µM; NIH 3T3 STAT1-luciferase reporter, luminescence; 100% = IFN-gamma alone, no compound;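 active = activation above the screen-wide mean activation plus 3 SD, cut at about 130% in these data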;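 also: raw ratio to IFN-gamma control signal so 100% means no change and 0% no light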
NF-kB expr up = compounds increasing NF-kB expression in human neuronal cells. NF-kB reporter expression; hits give high values. fold change at 12.5 µM. actives 1.6% (n = 190,000); in the data active = fold change above about 3.3
APP 5UTR inh = APP translation inhibition. SH-SY5Y APP 5'UTR-luciferase reporter, luminescence. inhibition, % at 2 µM. actives 0.82% (n = 190,000);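 active = inhibition above a set limit, derived from the sample mean plus 3 SD, cut at about 45% in these data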
Wee1 stab conf = confirmation of human Wee1 degradation inhibitors | shares compounds with Wee1 stabilizer | HeLa Luc-Wee1K328M degradation, luminescence; vehicle 0%, proteasome-blocked wells 100% | activation, % at 5 µM | actives 4% (n = 1,100); in the data active = activation above about 8.9%
The depositor's hits bear a star; . = no result given.

SMILES	APP 5'UTR act	Wee1 stabilizer	Hsp70 act	STAT1 activator	NF-kB expr up	APP 5UTR inh	Wee1 stab conf
Cc1cc(N)n(-c2ccc(Oc3ccccc3)c(S(=O)(=O)O)c2)n1	1	-2	0	111	1.1	-1	.
COCCOC(=O)c1[nH]c2c(c1C)C(=O)CC(c1cc(OC)ccc1OC)C2 (centres undefined)	12	6	0	100	0.93	-12	.
COc1ccc(-c2noc(CSc3nc(-c4ccccc4)cc(=O)[nH]3)n2)cc1OC	-6	14*	0	103	1.1	6	0
O=C(CCOc1ccccc1)N1CCN(c2ccc(O)cc2)CC1	.	1	.	.	.	.	.
CC1(C)CC(=O)C2=C(C1)N=C1SCCC(=O)N1C2c1cccc([N+](=O)[O-])c1 (centres undefined)	-6	12*	0	100	1.1	6	0
CCCCc1c(C)nc(Nc2ccc(OC)cc2)[nH]c1=O	3	18*	0	102	1.4	-3	-1
CCN1CCN(c2ccc([N+](=O)[O-])cc2S(=O)(=O)N2CCOCC2)CC1	11	11*	0	102	1.2	-11	4
Cc1ccc(Cl)cc1-n1c(=O)cc(N2CCN(C(=O)c3ccco3)CC2)[nH]c1=O	3	14*	0	99	1.4	-3	-1
O=C(O)c1cc2c(cc1Cl)N1CCCCCC1=NS2(=O)=O	13	1	0	107	0.94	-13	.
Cc1cc(/C=N/NC(=O)COc2cccc3cccnc23)c(C)n1-c1ccc(O)cc1	-11	14*	0	101	1	11	0
O=C(Nc1ccc(N2CCOCC2)c([N+](=O)[O-])c1)c1ccco1	30	11*	0	132*	1.8	-30	1
Cc1cc(C)n(-c2ccc3cccc(NS(C)(=O)=O)c3n2)n1	18	2	0	99	1.3	-18	.
Oc1[nH]c2ccccc2c1N=Nc1ccccc1	.	0	.	.	.	.	.
O=C(O)Cc1ccc(NC(=O)CCN2C(=O)c3ccc([N+](=O)[O-])cc3C2=O)cc1	-6	15*	0	102	1.1	6	1
CC(=O)Nc1ccc(S(=O)(=O)Nc2ccc(=O)n(Cc3ccc(Cl)c(Cl)c3)c2)cc1	22	-2	0	93	1	-22	.
O=C(c1ccco1)N1CCN(c2cc(=O)n(-c3ccc(Cl)cc3)c(=O)[nH]2)CC1	4	-2	0	94	1.2	-4	.
CC(C)C1OC2(C)OC(=N)C1(C#N)C(C#N)(C#N)C2c1ccccc1 (centres undefined)	6	17*	0	101	1.1	-6	-2
C/C(NC(=O)c1ccccc1)=C1/C(=O)CC2C1C2(C)C (centres undefined)	68	0	0	130*	2.1	-68	.
C/C(CC(=O)Nc1ccc2c(c1)OCO2)=N\NC(=O)c1ccccc1N	.	12*	.	.	.	.	-1
CCOC(=O)c1cnc(C(F)(F)F)nc1Oc1ccccc1	.	0	.	.	.	.	.
FC(F)(F)c1nnc2ccc(N3CCCCCC3)nn12	10	-3	0	100	1.2	-10	.
CCOC(=O)N1CCC(NC(=O)c2cccn3c(=O)c4cc(Br)ccc4nc23)CC1	-5	-2	0	92	0.47	5	.
O=c1[nH]c(CN2CCN(c3ccccc3O)CC2)nc2scc(-c3ccccc3Cl)c12	.	1	.	.	.	.	.
COc1ccc2cc(C3CC(c4ccco4)=NN3S(=O)(=O)c3ccccc3)c(Cl)nc2c1 (centres undefined)	9	16*	0	95	0.61	-10	1
O=S(=O)(C/C(=C/CO)S(=O)(=O)c1ccccc1)c1ccccc1	-80	13*	15*	260*	0.93	80*	8.8*
SMILES	APP 5'UTR act	Wee1 stabilizer	Hsp70 act	STAT1 activator	NF-kB expr up	APP 5UTR inh	Wee1 stab conf
Cc1nnc(N2CCOCC2)c2nn(-c3ccccc3)c(C)c12	-17	-1	0	98	1.1	17	.
O=C(COc1ccc(CO)cc1Cl)Nc1ccc(F)cc1	.	16*	0	136*	7.7*	.	-5
O=Cc1cn(CC(=O)NCC2CCCO2)c2ccccc12 (centres undefined)	-6	-2	0	95	1.1	6	.
COc1cc(C)c(N)cc1C(C)C	-5	19*	2	99	0.98	5	-1
O=C(c1ccc(S(=O)(=O)NCC2CCCO2)cc1)N1CCN(c2ccccc2F)CC1 (centres undefined)	5	26*	0	88	1.8	-4	1
C/C(=N\N=c1/sc2ccccc2n1C)c1ccc(N2CCOCC2)cc1	0	14*	1	102	1.4	0	1
CC(C)(C)Sc1ccccc1S(=O)(=O)C(C)(C)C	.	13*	.	.	.	.	-2
Cc1ccc(NC(=O)c2cnn(C)c2)cc1[N+](=O)[O-]	-4	-1	0	94	1.1	4	.
O=C(Nc1cccc(Cl)c1)Nc1ccc(Br)cc1F	64	13*	0	112	1	-64	-1
COCCCNC(=O)Cn1cc(C(C)=O)c2ccccc21	-6	-2	0	102	1.2	6	.
Clc1ccc2nc(CSc3nncn3-c3ccccc3)cn2c1	-15	0	0	93	1	15	.
CNC(=O)c1cc2cc(OC)ccc2oc1=N	-5	-2	0	92	1.3	5	.
C(=N\Nc1nc2ccccc2[nH]1)/c1ccc2c(c1)OCO2	149*	12*	0	141*	4.1*	-149	3
CC(=O)c1ccc(NC(=O)c2cc3nc4c(c(C(F)(F)F)n3n2)CCCC4)cc1	25	-1	0	108	0.89	-25	.
CCOC(=O)C1=C(O)C(=O)N(Cc2ccc(C(C)(C)C)cc2)CC1	-8	14*	0	103	1.1	8	1
CC(C)(C)n1ncc(Oc2ccccc2[N+](=O)[O-])c(Cl)c1=O	8	-2	0	83	0.98	-8	.
Brc1ccc(/C=C/C=N/Nc2nc3ccccc3s2)cc1	8	-1	0	121	1.3	-8	.
O=C(CSC1=NCCS1)Nc1ccc(F)cc1	-17	-2	0	96	1.3	17	.
CCCOc1ccc(C(C)=O)cc1CN1CCOCC1	-1	12*	0	108	1.2	1	-1
Cc1ccc(/C=N/NC(=O)C2CCN(Cc3ccc(F)cc3Cl)CC2)o1	6	-3	0	98	1.2	-6	.
CC(=O)c1cc2c(C)c(C(=O)c3ccccc3)oc2cc1O	156*	12*	0	120	4*	-156	-2
c1c2c(cc3sc(N4CCOCC4)nc13)OCO2	92	2	0	118	3.2	-92	.
Cc1[nH]c(=O)[nH]c(=O)c1NS(=O)(=O)c1ccc2c(c1)CCCC2	8	3	0	92	0.88	-8	.
CCOC(=O)c1ccc(NC(=O)c2cnccn2)cc1	24	3	0	119	2	-24	.
Cc1ccc(C(=O)NC2CC(C)(C)NC(C)(C)C2)cc1C	-2	12*	0	97	1.2	2	-5

Source: PubChem (several laboratories)
